{"source": "the supplement of paper PMC9262897", "about": "“Low-cost anti-mycobacterial drug discovery using engineered E. coli” (Nature Communications, 2022)", "system": "E. coli TESEC Mtb Alr", "experiment": "growth (OD600 after 10 h); higher = more growth (less inhibition)", "conditions": "compound 0.1 mM", "description": "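TESEC Mtb Alr E. coli, or the Alr+ wild-type control, in 384-well plates with Prestwick library compounds at 0.1 mM and 1% DMSO, across arabinose induction levels of 1E3 to 1E7 nM. Growth is read as OD600 after 10 h at 37 °C in triplicate biological replicates.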", "key": {"[1]": {"conditions": "arabinose 1000 nM, raw OD600 reference: median of DMSO wells 0.294, cell-free background 0.041"}, "[2]": {"conditions": "arabinose 10000 nM, raw OD600 reference: median of DMSO wells 0.264, cell-free background 0.041"}, "[3]": {"conditions": "arabinose 100000 nM, raw OD600 reference: median of DMSO wells 0.201, cell-free background 0.041"}, "[4]": {"conditions": "arabinose 1000000 nM, raw OD600 reference: median of DMSO wells 0.193, cell-free background 0.041"}, "[5]": {"conditions": "arabinose 10000000 nM, raw OD600 reference: median of DMSO wells 0.146, cell-free background 0.041"}}, "note": "Counter-ions that a name gives are not always drawn. ± gives the standard deviation of the averaged measurements.", "data": [{"compound": "NCC(O)c1ccc(O)cc1", "note": "(racemic) [(+,-)-Octopamine hydrochloride]", "values": [{"measurement": "growth", "setting": "[1]", "result": "0.325 ± 0.02"}, {"measurement": "growth", "setting": "[2]", "result": "0.268 ± 0.011"}, {"measurement": "growth", "setting": "[3]", "result": "0.194 ± 0.012"}, {"measurement": "growth", "setting": "[4]", "result": "0.179 ± 0.0096"}, {"measurement": "growth", "setting": "[5]", "result": "0.162 ± 0.0021"}]}, {"compound": "COc1ccc(CCN2CCC(Nc3nc4ccccc4n3Cc3ccc(F)cc3)CC2)cc1", "note": "[Astemizole]", "values": [{"measurement": "growth", "setting": "[1]", "result": "0.0406 ± 0.00056"}, {"measurement": "growth", "setting": "[2]", "result": "0.04013 ± 0.00025"}, {"measurement": "growth", "setting": "[3]", "result": "0.0411 ± 0.0019"}, {"measurement": "growth", "setting": "[4]", "result": "0.04007 ± 0.00031"}, {"measurement": "growth", "setting": "[5]", "result": "0.0404 ± 0.0002"}]}, {"compound": "CC(C)c1c(CN(C)C(C)Cc2ccccc2)n(C)n(-c2ccccc2)c1=O", "note": "(stereo not given) [Famprofazone]", "values": [{"measurement": "growth", "setting": "[1]", "result": "0.279 ± 0.013"}, {"measurement": "growth", "setting": "[2]", "result": "0.27 ± 0.014"}, {"measurement": "growth", "setting": "[3]", "result": "0.154 ± 0.0078"}, {"measurement": "growth", "setting": "[4]", "result": "0.131 ± 0.0042"}, {"measurement": "growth", "setting": "[5]", "result": "0.154 ± 0.0085"}]}, {"compound": "CC(=O)O[C@H]1CC[C@@]2(C)C(=CC[C@@H]3[C@@H]2CC[C@]2(C)C(=O)CC[C@@H]32)C1", "note": "[Dehydroisoandosterone 3-acetate]", "values": [{"measurement": "growth", "setting": "[1]", "result": "0.239 ± 0.019"}, {"measurement": "growth", "setting": "[2]", "result": "0.253 ± 0.01"}, {"measurement": "growth", "setting": "[3]", "result": "0.144 ± 0.0063"}, {"measurement": "growth", "setting": "[4]", "result": "0.106 ± 0.015"}, {"measurement": "growth", "setting": "[5]", "result": "0.134 ± 0.0039"}]}, {"compound": "CCCCCC[C@H]1C(=O)O[C@H](C)[C@H](NC(=O)c2cccc(NC=O)c2O)C(=O)O[C@@H](C)[C@@H]1OC(=O)CC(C)C", "note": "[Antimycin A]", "values": [{"measurement": "growth", "setting": "[1]", "result": "0.203 ± 0.018"}, {"measurement": "growth", "setting": "[2]", "result": "0.234 ± 0.0026"}, {"measurement": "growth", "setting": "[3]", "result": "0.249 ± 0.022"}, {"measurement": "growth", "setting": "[4]", "result": "0.125 ± 0.0067"}, {"measurement": "growth", "setting": "[5]", "result": "0.159 ± 0.0018"}]}, {"compound": "COc1cc2c(cc1OC)C(C)NCC2", "note": "(stereo not given)", "values": [{"measurement": "growth", "setting": "[1]", "result": "0.2925 ± 0.0014"}, {"measurement": "growth", "setting": "[2]", "result": "0.275 ± 0.0075"}, {"measurement": "growth", "setting": "[3]", "result": "0.225 ± 0.035"}, {"measurement": "growth", "setting": "[4]", "result": "0.188 ± 0.0027"}, {"measurement": "growth", "setting": "[5]", "result": "0.15 ± 0.0045"}]}, {"compound": "CC(C)(N)Cc1ccccc1", "note": "[Phentermine hydrochloride]", "values": [{"measurement": "growth", "setting": "[1]", "result": "0.288 ± 0.017"}, {"measurement": "growth", "setting": "[2]", "result": "0.273 ± 0.0063"}, {"measurement": "growth", "setting": "[3]", "result": "0.199 ± 0.033"}, {"measurement": "growth", "setting": "[4]", "result": "0.193 ± 0.0084"}, {"measurement": "growth", "setting": "[5]", "result": "0.138 ± 0.0031"}]}, {"compound": "COc1ccc(OC)c(C(O)C(C)N)c1", "note": "(stereo not given) [Methoxamine hydrochloride]", "values": [{"measurement": "growth", "setting": "[1]", "result": "0.292 ± 0.0063"}, {"measurement": "growth", "setting": "[2]", "result": "0.27 ± 0.005"}, {"measurement": "growth", "setting": "[3]", "result": "0.212 ± 0.024"}, {"measurement": "growth", "setting": "[4]", "result": "0.187 ± 0.003"}, {"measurement": "growth", "setting": "[5]", "result": "0.148 ± 0.0068"}]}]}
